Assay outcomes: PubChem BioAssay, National Center for Advancing Translational Sciences (NCATS)
CHX counter: affects cycloheximide protein synthesis inhibition readout, counter-screen | max response, % | cell reporter, cycloheximide protein synthesis inhibition counterscreen | 12% of 300,000 active; in the data active = max response mostly above about 13%, no sharp cut-off; inactive = mostly below about 14%; also: read at 38.3 µM for the half of the compounds with a filed dose; 0% is about no effect
NS1 inh: inhibitors of influenza NS1 protein function. Potency, µM (titrated, usually from 46.1 µM), for inactives: at the highest dose activity, positive = more growth. AID 2326. 0.4% of 270,000 active; calls by dose curve; also: potency is read from the fitted curve at half-maximal effect; actives are rising curves; nearly all actives have a fitted effect of over 50% in size
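Compounds were scored for reversing the slow growth caused by influenza A NS1 in S. cerevisiae, measured by optical density at 600 nm. Assay medium contained 2% galactose at pH 6.0; NS1-free yeast of the same strain were the positive control.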
AmpC inh detg: AmpC beta-lactamase inhibition with detergent present. P00811. AmpC hydrolysis of nitrocefin, absorbance 480 nm, 0.01% Triton. Potency, µM (titrated, usually from 114 µM), for inactives: at the highest dose activity change, negative = inhibition, most hits filed as inhibitors. 0.041% of 370,000 active;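 also: potency is read from the fitted curve at half-maximal effect; 0% = no-compound wells and -100% = no-enzyme wells; nearly all actives have a fitted effect of over 25% in size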
Target sequence (P00811 whole entry, looked up): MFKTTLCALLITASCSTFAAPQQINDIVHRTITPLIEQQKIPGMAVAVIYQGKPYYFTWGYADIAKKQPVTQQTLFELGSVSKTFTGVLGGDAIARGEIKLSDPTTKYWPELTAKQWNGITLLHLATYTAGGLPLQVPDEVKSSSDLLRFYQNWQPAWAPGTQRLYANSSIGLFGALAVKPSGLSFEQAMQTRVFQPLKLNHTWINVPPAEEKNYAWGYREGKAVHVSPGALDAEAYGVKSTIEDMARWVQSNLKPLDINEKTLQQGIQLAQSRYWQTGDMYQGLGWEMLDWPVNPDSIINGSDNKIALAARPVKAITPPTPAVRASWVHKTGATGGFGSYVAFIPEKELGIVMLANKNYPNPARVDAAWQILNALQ
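20 mM phosphate pH 7.0 + 0.01% (detergent screen) or 0.0001% Triton X-100; 5.3 nM AmpC reagent; cpd preinc 15 min RT; nitrocefin (800 uM stock) to start; A480 q20 s × 4 min; Activity was normalised to no-enzyme and no-compound control wells.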
AmpC inh no detg: AmpC beta-lactamase inhibition without detergent | AID 485341 | Potency, µM (top dose mostly 57.1 µM), without a hit: at the highest dose activity change, negative = inhibition, actives largely listed as inhibitors | P00811 | AmpC nitrocefin hydrolysis, absorbance 480 nm, 0.0001% Triton | 0.52% of 330,000 active;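 also: potency is read from the fitted curve at half-maximal effect; plate controls were no compound for no effect and no enzyme for full effect; nearly all actives have a fitted effect of over 20% in size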
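AmpC (5.3 nM in the dispensed reagent) in 20 mM phosphate pH 7.0 with 0.01% (detergent screen) or 0.0001% Triton X-100 was preincubated with compounds for 15 min at room temperature. Nitrocefin was then added from an 800 uM solution, and hydrolysis was followed at 480 nm.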
Shiga inhibitor: inhibitors of Shiga toxin in Vero cells; 9.2% of 290,000 active; Vero cells, Shiga toxin protein synthesis inhibition reporter; inhibition, % at 38.7 µM; AID 2315; in the data active = inhibition mostly above about 28%, no sharp cut-off; inactive = mostly below about 43%; also: 0% is about no effect
* marks the source's active call; other numbers are inactive results; ? = inconclusive; . = not tested or not shown; [ ] = another dose, or the depositor's remark. Only a selection was taken, and hits are over-represented in it overall. Unless noted, calls follow the shape of the dose curve; as a rule, active = well fitted curve in the direction sought with a large enough effect; inconclusive = small, poorly fitted or top-dose-only effect, or another doubt; inactive = no such curve, though single readings can be large; an effect the other way counts as inactive or inconclusive.

SMILES	CHX counter	NS1 inh	AmpC inh detg	AmpC inh no detg	Shiga inhibitor
O=C1C2C3C=CC(C3)C2C(=O)N1c1ccc(-c2nc3ccccc3o2)cc1 (stereo not given)	29*	3%	?	-8%	110
CCOc1ccccc1NC(=O)Cn1cc(C(=O)c2ccc(Cl)cc2)c(=O)c2ccc(C)nc21	.	.	18%	.	.
O=C(Oc1c(CN2CCOCC2)cc(Cl)c2cccnc12)c1ccc(F)cc1	30*	-2%	5%	27%	38
Cc1c(NC(=O)C(C)C)cccc1-c1nc2ncccc2o1	9	-13%	0%	0%	25
CCc1ccc(OCC(=O)Nc2ccc3oc(-c4ccc(OC)cc4)nc3c2)cc1	.	.	9%	.	.
COc1ccc(OC)c2c1C(=O)c1ccccc1C2=O	-2	-6%	1%	-14%	-10
COc1ccc(C(CNC(=O)c2ccc(-c3ccccc3)cc2)N(C)C)cc1OC (stereo not given)	10*	-11%	-8%	155%	34
CCOC(=O)c1c(C)[nH]c(C(=O)CSc2ccccc2)c1C	43*	0%	?	-22%	53*
CN(c1ccccc1)S(=O)(=O)c1ccc(NC(=O)c2ccc(-c3ccccc3)cc2)cc1	2	1%	1%	-46%	-15
CCOC(=O)Cc1csc(NC(=O)CC(C)(C)C)n1	32*	5%	-12%	-8%	122*
O=C(Cc1ccccc1[N+](=O)[O-])Nc1ccc2c(c1)OCO2	17*	-13%	1%	-15%	66
CCOC(=O)Cn1cc(Cl)cc(C(=O)Nc2ccccc2)c1=O	-1	-2%	0%	-14%	4
O=C(CSc1nc2c(sc3ccccc32)c(=O)n1CCCC(=O)NC1CCCC1)Nc1ccc(F)cc1	.	.	1%	.	.
C/C(CCc1ccccc1)=N\NC(=O)c1ccccc1	30*	-8%	-6%	-13%	90*
COc1ccc(C(=O)Nc2nnc(SCc3cc(=O)n4cc(Cl)ccc4n3)s2)cc1	.	.	13%	.	.
CCCOc1ccc(/C=N/NC(=O)CSc2ccccn2)cc1OC	36*	-5%	-6%	-15%	85*
COC(=O)c1ccc(-c2ccc(/C=N/NC(=O)CC3(C)OCCCO3)o2)cc1	36*	-31%	-1%	30%	43*
Cc1cc(NC(=O)Nc2ccc(Cl)cc2)n(C)n1	14	-5%	-14%	-10%	15
C=CCn1c(SCn2nnc3ccccc3c2=O)nnc1C1CCCCC1	-6	4%	?	2%	-18
Cc1ccc(-c2csc(NC(=O)CSc3nc(C)cc(=O)[nH]3)n2)cc1	31*	-55%	-8%	14µM*	28
COc1cc(OC)cc(C(=O)Nc2ccc3oc(-c4ccc(Cl)cc4)nc3c2)c1	.	.	12%	.	.
O=[N+]([O-])c1ccc(C2=NN(c3ccccc3)C(c3ccco3)C2)cc1 (stereo not given)	34*	3%	8%	-57%	60*
CC(=O)N1C(=O)C(=C2C=C(C)OC(C)=C2)c2ccccc21	-7	-10%	?	-3%	-19
CCN(CC(=O)Nc1ccc(OC)cc1)C(=O)c1ccc2[nH]c3c(c2c1)CC(C)CC3 (stereo not given)	.	.	2%	-3%	.
CSc1ccccc1NC(=O)Nc1cccc(F)c1	22*	-46%	8%	-34%	41*
SMILES	CHX counter	NS1 inh	AmpC inh detg	AmpC inh no detg	Shiga inhibitor
O=C(Nc1cccc(Cl)c1)NC1CC2CCC(C1)N2Cc1ccco1 (stereo not given)	5	.	-10%	-33%	-6
O=C(O)c1ccccc1Nc1ccc(CCc2ccc(Cl)c(Cl)c2)cc1	16*	.	.	.	27*
CCCCN1C(C(=O)Nc2ncccn2)=C(O)c2ccccc2S1(=O)=O	-1	-1%	0%	-16%	-5
O=C(COc1ccc(NC(=O)c2cccs2)cc1)c1ccc(F)cc1	-1	7%	-2%	-27%	4
COCCn1c(SCc2ccc(F)cc2)nc2ccccc2c1=O	-2	-21%	2%	37%	-32
COC(=O)COc1ccc(NC(=O)c2ccco2)cc1	16*	1%	3%	-5%	22
CCC(C)NC(=O)c1cn(-c2cccc(C)n2)cn1 (stereo not given)	20*	6%	-1%	-7%	53*
O=C(CSc1nnc(-c2ccc(F)cc2)c2ccccc12)Nc1cccc(Cl)c1	0	18%	-11%	?	16
COc1ccc(N=Nc2ccc(N)nc2N)cc1	70*	-47%	-1%	-20%	107*
